39 molecules from the supplement of paper PMC9588786 can be followed below.

SMILES strings stand for the structures. Where a name gives a salt, the structure may show the parent alone. ± gives the standard deviation of the averaged measurements.
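Also: viability read as CCK-8 absorbance at 450 nm in cells co-exposed to the GPX4 inhibitor RSL3, relative to a 0.01% DMSO vehicle control.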

This assay deals with HT-1080. Description: relative cell viability with RSL3 co-treatment (fraction of control); higher = stronger protection from RSL3-induced ferroptosis (higher viability). The settings on record: 10 µM.
For the molecule `CN1CC[C@H](c2c(O)cc(O)c3c(=O)cc(-c4ccccc4Cl)oc23)[C@H](O)C1` [Flavopiridol HCl], the relative cell viability is 0.763 ± 0.17. As for `N#C/C(=C(/N)Sc1ccc(N)cc1)c1ccccc1C(F)(F)F`, the relative cell viability is 0.913 ± 0.038. As for `C[C@H](NC(=O)/C(C#N)=C/c1cccc(Br)n1)c1ccccc1`, the relative cell viability is 0.807 ± 0.13. Regarding `Cc1[nH]c(/C=C2\C(=O)Nc3ccc(S(=O)(=O)Cc4c(Cl)cccc4Cl)cc32)c(C)c1C(=O)N1CCC[C@@H]1CN1CCCC1`, the relative cell viability amounted to 0.19 ± 0.046. For the molecule `Cn1cc(/C=C2\C(=O)Nc3cccnc32)c2ccccc21`, the relative cell viability amounted to 0.927 ± 0.015. Regarding `CCS(=O)(=O)Nc1ccc2c(c1)/C(=C(/Nc1ccc(CN3CCCCC3)cc1)c1ccccc1)C(=O)N2` [Hesperadin], the relative cell viability turned out to be 0.293 ± 0.12.

For the molecule `C=CC(=O)Nc1cccc(Nc2nc(Nc3ccc(Oc4ccnc(C(=O)NC)c4)cc3)ncc2F)c1`, the relative cell viability is 0.6 ± 0.056. Turning to `Cc1cc(O)c2c(c1)C(=O)c1cccc(O)c1C2=O` [Chrysophanic Acid], the relative cell viability worked out at 0.6567 ± 0.0058. For the molecule `CC(C)NC[C@@H](C(=O)N1CCN(c2ncnc3c2[C@H](C)C[C@H]3O)CC1)c1ccc(Cl)cc1` [Ipatasertib (GDC-0068)], the relative cell viability was determined as 0.697 ± 0.12. `C=CC(=O)Nc1ccc2ncnc(Nc3cccc(Br)c3)c2c1`: the relative cell viability is 0.593 ± 0.055. With `COc1cccc(-c2cc(=O)c3ccccc3o2)c1N` the figure was 0.717 ± 0.064.

`CNC(=O)c1nn(C)c2c1C(C)(C)Cc1cnc(Nc3ccc(N4CCN(C)CC4)cc3)nc1-2`: the relative cell viability was 0.723 ± 0.16. With `Cc1cc(Nc2ncc(Cl)c(Nc3ccccc3S(=O)(=O)C(C)C)n2)c(OC(C)C)cc1C1CCNCC1` [Ceritinib (LDK378)] the figure was 0.513 ± 0.057; with `Nc1cccc(-c2cc3c(Oc4cccc(O)c4)ncnc3[nH]2)c1`, 0.483 ± 0.046; with `O=C(Nc1cccc(Cl)c1)Nc1ncc(CCNc2ncnc3ccsc23)s1` [SNS-314 Mesylate], 0.217 ± 0.015. `N#CCNC(=O)c1ccc(-c2ccnc(Nc3ccc(N4CCOCC4)cc3)n2)cc1` [Momelotinib (CYT387)]: the relative cell viability is 0.4 ± 0.075.

For the molecule `N#Cc1ccc2[nH]c(O)c(-c3ccc(CN4CCOCC4)cn3)c2c1`, the relative cell viability worked out at 0.75 ± 0.046. With `O=C(O)CCC(=O)Nc1ccc(Br)cn1` [Bikinin], the relative cell viability is 0.723 ± 0.14. Consider `COc1cc2ncnc(Nc3ccc(Cl)cc3F)c2cc1OC`, for which the relative cell viability turned out to be 0.757 ± 0.14.

Consider `C=CC(=O)Nc1ccc(CN2C(=O)N(c3cc(OC)cc(OC)c3)Cc3cnc(Nc4ccc(N5CCN(C)CC5)cc4)nc32)cc1`, for which the relative cell viability turned out to be 0.56 ± 0.01. As for `Cc1csc(-c2nnc(Nc3ccc(Oc4ncccc4-c4ccnc(N)n4)cc3)c3ccccc23)c1`, the relative cell viability is 0.56 ± 0.087.

As to `CNC(=O)c1cc(Oc2ccc(NC(=O)Nc3ccc(Cl)c(C(F)(F)F)c3)cc2)ccn1` [Sorafenib Tosylate], the relative cell viability turned out to be 0.317 ± 0.04. On to `Cc1c(CN2CCN(C(=O)[C@H](C)O)CC2)sc2c(N3CCOCC3)nc(-c3cnc(N)nc3)nc12` [Apitolisib (GDC-0980, RG7422)], for which the relative cell viability came to 0.47 ± 0.09. In the case of `Cc1cnc(Nc2ccc(OCCN3CCCC3)cc2)nc1Nc1cccc(S(=O)(=O)NC(C)(C)C)c1`, the relative cell viability was found to be 0.433 ± 0.093.

Turning to `Cn1cc(C2=C(c3ccc(Cl)cc3Cl)C(=O)NC2=O)c2ccccc21`, the relative cell viability was determined as 0.8333 ± 0.0058. On to `Cc1cc(Nc2cc(CN3CCOCC3)c3nc(C)c(Cc4ccc(Cl)cc4F)n3n2)n[nH]1`, for which the relative cell viability amounted to 0.383 ± 0.095. The value for `CCN(CC)CCCCNc1ncc2cc(-c3cc(OC)cc(OC)c3)c(NC(=O)NC(C)(C)C)nc2n1` was 0.633 ± 0.14; that for `NC(=O)Nc1cc(-c2cccc(F)c2)sc1C(=O)N[C@H]1CCCNC1` was 0.55 ± 0.01. For the molecule `COc1ncc(-c2ccc3nccc(-c4ccnnc4)c3c2)cc1NS(=O)(=O)c1ccc(F)cc1F`, the relative cell viability is 0.24 ± 0.14. With `C#Cc1cccc(Nc2ncnc3cc4c(cc23)OCCOCCOCCO4)c1` [Icotinib] the figure was 0.64 ± 0.075; with `O=C1NC(=O)/C(=C/c2ccc3c(c2)OC(F)(F)O3)S1`, 0.82 ± 0.07; with `Cc1cc(C(C)Nc2ccccc2)c2nc(N3CCOCC3)cc(=O)n2c1` (centres undefined), 0.627 ± 0.059. As to `Cn1sc(=O)n(Cc2ccccc2)c1=O`, the relative cell viability was 0.887 ± 0.11.

Turning to `CO[C@H]1CC[C@H](N2C(=O)CNc3ncc(-c4ccc(C(C)(C)O)nc4)nc32)CC1`, the relative cell viability came out at 0.733 ± 0.091. Turning to `CN(C)C/C=C/C(=O)Nc1cc2c(Nc3ccc(F)c(Cl)c3)ncnc2cc1O[C@H]1CCOC1` [Afatinib (BIBW2992)], the relative cell viability came out at 0.72 ± 0.061. With `COc1ccc(S(=O)(=O)N(C(C)=O)c2ccccc2/C=C/c2cc[n+]([O-])cc2)cc1`, the relative cell viability was 0.633 ± 0.015. Regarding `CO[C@H]1C[C@@H]2CC[C@@H](C)[C@@](O)(O2)C(=O)C(=O)N2CCCC[C@H]2C(=O)O[C@H]([C@H](C)C[C@@H]2CC[C@H](n3cnnn3)[C@H](OC)C2)CC(=O)[C@H](C)/C=C(\C)[C@@H](O)[C@@H](OC)C(=O)[C@H](C)C[C@H](C)/C=C/C=C/C=C/1C` [Zotarolimus(ABT-578)], the relative cell viability stood at 0.607 ± 0.16. In the case of `O=C1NC(=O)C(c2cnc3ccccn23)=C1c1cn2c3c(cc(F)cc13)CN(C(=O)N1CCCCC1)CC2`, the relative cell viability was 0.577 ± 0.015.

For `NC[C@@](O)(c1ccc(Cl)cc1)c1ccc(-c2cn[nH]c2)cc1`, the relative cell viability came out at 0.687 ± 0.22.
